# Laboratory results published in PubChem BioAssay (EPA / NIEHS).
# The source made the active and inactive calls. The calls were made as follows: active = hit-call score of the fitted dose curve at least 0.9, where 1 is the maximum; inconclusive = response in the unintended direction; inactive = score below 0.9.
# System: Thyroperoxidase (TPO), gene 54314
# Test: CCTE_Simmons_AUR_rTPO: CCTE's Amplex UltraRed Assay for Thyroperoxidase (TPO) Inhibition, Simmons Lab (AID 2283662);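 as to AC50: potency for loss of signal meaning inhibition of peroxidase activity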
# Method: CCTE_Simmons_AUR_rTPO is a biochemical, single-readout assay that uses microsomes from rat thyroid gland in a tissue-based cell-free assay. Measurements were taken 0.5 hour after chemical dosing in a 384-well plate.CCTE_Simmons_AUR_rTPO is the assay component measured from the CCTE_Simmons_AUR_rTPO assay. It is designed to make measurements of thyroperoxidase (TPO) activity as detected with fluorescence intensity signals using the Amplex UltraRed technology as a form of enzyme activity reporter.Data from the assay component CCTE_Simmons_AUR_rTPO was analyzed at the endpoint, CCTE_Simmons_AUR_rTPO, in the positive analysis fitting direction relative to DMSO as the negative control and baseline of activity. Using a type of enzyme reporter, the Amplex UltraRed assay, loss-of-signal activity can be used to understand decreased peroxidase activity in the presence of excess […]. To generalize the intended target to other relatable targets, this assay endpoint is annotated to the oxidoreductase intended target family, where the subfamily is peroxidase.
# As described previously (Paul et al., 2014), the AUR substrate was repurposed to detect peroxidase (ie, TPO) activity in the presence of excess H2O2 for the AUR-TPO assay. The reaction profile for the 384-well format AUR-TPO assay is scaled to an 80 ul assay volume containing 25 uM AUR, 300 uM H2O2, and 5 ug microsomal protein in 200 mM phosphate buffer. The assay concentration of thyroid microsomal protein was approximately […]. First, rat microsomes containing TPO and diluent 200mM potassium phosphate buffer were added to opaque, black 384-well plates (Greiner, BioExpress; Kaysville, Utah) using an automated liquid handler (BioTek MicroFlo; Winooski, Vermont) with a plastic 5 ul tubing cassette. Similarly, AUR was added next by automated liquid handling. Test compounds were administered using a HDRT as described earlier to achieve a 0.5% final DMSO concentration. Finally, H2O2 (300 uM, final concentration) was then added by the BioTek MicroFlo to initiate the reaction. Microplates were incubated at 37C in the dark for 30min. Plates were then shaken on a fluorescence plate reader (FLUOStar Optima, BMG LabTech; GmbH, Germany), and endpoint fluorescence (top read) was measured using 10 flashes per well at 544/590nm excitation/emission. Three biological replicates of technical singles were run for every chemical concentration tested. A titrated range of MMI served as a positive control for TPO inhibition on each plate of the AUR-TPO screening campaign. Test chemicals were administered as a titrated series of 8 concentrations from 5 nM up to 87.5 uM [final] for 30 minutes prior to single endpoint detection. Dimethylsulfoxide [DMSO] was used as the vehicle control. Methimazole [MMI] was used as the positive control and was administered as a titrated series of 8 concentrations from 1 nM up to 271 uM [final].
SMILES,AC50,outcome
CN(C)C(=O)Nc1ccc(Cl)c(Cl)c1,36.6 µM (active),–
CCCCOCCOCCOCc1cc2c(cc1CCC)OCO2,34.2 µM (active),–
S=C([S-])NCCNC(=S)[S-].[Mn+2],12.6 µM (active),–
N[C@@H](Cc1cc(I)c(Oc2ccc(O)c(I)c2)c(I)c1)C(=O)O,2.92 µM (active),–
CC(C)CCCCCCc1ccc(O)cc1,20.6 µM (active),–
CCOC(=O)C(C)Oc1ccc(Oc2nc3ccc(Cl)cc3o2)cc1 (configuration not stated),43.6 µM (active),–
CCCOC(=O)c1ccc(C(=O)OCCC)nc1,–,inactive
CSC(=O)c1cccc2nnsc12,0.303 µM (active),–
Oc1ccc(C(c2ccc(O)cc2)C(Cl)(Cl)Cl)cc1,4.87 µM (active),–
O=C(Nc1ccc([N+](=O)[O-])cc1Cl)c1cc(Cl)ccc1O,3.56 µM (active),–
O=C(c1ccc(O)cc1O)c1ccc(O)cc1O,0.19 µM (active),–
N#CSCSc1nc2ccccc2s1,2.57 µM (active),–
